# Only some compounds are listed: those with a hit (about 4.1% of all), similar ones and a draw of the others.
# hcDAF-12 act – activates DAF-12 receptor from parasite H. contortus. HEK293 hcDAF-12 lit1-tk-luc reporter, luminescence; 0% DMSO, 100% Δ7-dafachronic acid. activation, % at 6.8 µM. 370,000 tested, 1.4% active;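 active = activation above the mean of all tested compounds plus 3 SD, cut at about 5.5% in these data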;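 also: 100% = response to 3 µM Δ7-dafachronic acid high control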
# DAX1 inh-1 – blocks DAX1 repression of SF-1 activated StAR promoter. inhibition, % at 6.8 µM. 370,000 tested, 1.1% active. HEK293T StAR-luciferase reporter, SF-1/DAX-1 repression relief;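 active = inhibition above the mean over all tested compounds plus 3 SD, cut at about 3.6% in these data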;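 also: 0% = DAX-1 cells with DMSO and 100% = cells lacking DAX-1 with DMSO; higher inhibition means more luminescence from relief of DAX-1 repression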
# ssDAF12 agonist – activators of S. stercoralis DAF-12 nuclear receptor | HEK293 ssDAF-12/GRIP1 lit1-tk-luc reporter, luminescence; % of 3 µM dafachronic acid response | activation, % at 6.8 µM | 370,000 tested, 1% active;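 active = activation above the mean over all tested compounds plus 3 SD, cut at about 0.9% in these data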;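 also: 0% = DMSO-only wells and 100% = 3 µM delta7-dafachronic acid wells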
# DAX1 inh-2 – inhibits human nuclear receptor DAX1 | inhibition, % at 6.75 µM | AID 504766 | HEK293 Gal4-DAX1 luciferase reporter, luminescence | 340,000 tested, 0.99% active | P51843;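 active = inhibition above the mean over all tested compounds plus 3 SD, cut at about 4.2% in these data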;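 also: 0% = DAX1-transfected cells with DMSO and 100% = empty-vector control cells with DMSO; inhibition shows as a rise in luminescence from relieved DAX1 repression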
# Target sequence (P51843 207-470 limits assumed): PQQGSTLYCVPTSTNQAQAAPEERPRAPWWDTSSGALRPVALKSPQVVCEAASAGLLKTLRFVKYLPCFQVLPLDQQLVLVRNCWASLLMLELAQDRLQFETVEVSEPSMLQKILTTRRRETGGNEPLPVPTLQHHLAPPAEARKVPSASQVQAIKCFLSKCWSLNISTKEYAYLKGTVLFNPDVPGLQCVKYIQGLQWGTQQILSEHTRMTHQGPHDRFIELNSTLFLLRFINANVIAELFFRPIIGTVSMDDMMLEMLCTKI
# hgDAF12 agonist – agonists of H. glycines DAF-12 nuclear receptor; HEK293 GAL4-hgDAF12 UAS-luciferase reporter, agonist luminescence; normalized to butyrate control; activation, % at 6.8 µM; 370,000 tested, 1.8% active; AID 687014;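 active = activation above a cutoff set at the mean of all screened compounds plus 3 SD, cut at about 10% in these data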;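 also: 0% = DMSO wells and 100% = sodium butyrate wells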
# Starred values were filed as active, the others as inactive; . = no result given.
SMILES,hcDAF-12 act,DAX1 inh-1,ssDAF12 agonist,DAX1 inh-2,hgDAF12 agonist
N#C/C(=C(\O)Cc1ccccc1)c1nc2ccccc2[nH]1,-0.7,-0.6,-0.9,1.5,0.5
COc1ccc(-c2c(-c3ccccc3OC)sc3ccccc23)cc1F,-0.1,0.8,-0.9,.,0.0
COc1cc(C(=O)NC2CCCCN(C(C)C)C2=O)cc(OC)c1OC (centres undefined),-2.2,0.1,-1.1,.,4.5
CC(=O)OCCCN(C)CC/C=C1/c2ccccc2CSc2ccccc21,-0.8,-0.1,1.0*,0.1,-0.1
CCOC(=O)C1=C(C)Nc2nc3ccccc3n2C1c1ccccc1 (centres undefined),0.5,0.4,-0.7,5.4*,0.5
COc1ccc2sc(-c3ccccc3OC)c(-c3ccc(OC)c(F)c3)c2c1,-0.2,-0.6,-1.1,0.7,1.4
CC[C@H](CCCc1ccc(F)cc1)CN(Cc1ccc(OC)cc1)S(=O)(=O)c1ccc(C)cc1,-1.6,-1.2,-0.5,.,1.7
COc1ccc(C)cc1NC(=O)c1cc2ccccc2o1,6.0*,0.3,1.6*,1.7,4.8
O=S(=O)(c1ccc(F)cc1)N1CCN=C1SCc1cccnc1,-1.2,0.7,-1.2,7.1*,1.0
CCCN1Cc2cccc(C(=O)Nc3ccc4c(c3)OCO4)c2C1=O,-1.3,0.4,-0.9,-0.3,1.1
CN(CCO)c1ccc2c(c1)Oc1ccccc1CN(Cc1cn(Cc3ccccc3C(F)(F)F)nn1)S2(=O)=O,-2.0,2.1,-0.7,.,0.6
O=C(Nc1nc2c(F)cc(F)cc2s1)C1CCN(C(=O)c2ccc(F)cc2)CC1,5.2,4.0*,0.3,2.3,10.2
O=C(NCc1ccc(Cl)cc1)c1ccncc1,-1.3,-0.2,-0.3,-0.8,0.6
O=C(c1ccccc1)c1cccc[n+]1[O-],-1.3,-0.1,-1.4,6.2*,0.2
O=C(CCN1C(=O)/C(=C\c2ccccc2F)SC1=S)Nc1ccc(C(=O)O)c(O)c1,0.3,3.9*,-0.6,1.7,0.6
CSC1=NC(=O)/C(=C/c2ccc(SC)cc2)S1,2.5,2.6,-1.2,1.2,12.8*
COc1cc(O)c(C(C)=O)c(CC(=O)O)c1,-1.1,0.3,0.9*,-1.1,-2.5
Cc1nn(-c2ccccc2)c(C)c1/C=N\NC(=O)CSc1nc2ccccc2n1Cc1ccc(Cl)cc1,-1.5,0.1,-1.2,.,1.0
CCOC(=O)C1=NOC(C(=O)Nc2cc(C)cc(C)c2)(C(=O)C2CC2)C1 (centres undefined),-1.7,0.8,-0.9,.,0.9
COC(=O)[C@]12C[C@H](CC(=O)NCCc3ccccc3OC)C(=O)N(CCc3ccc(OC)c(OC)c3)C1=C[C@H](C(C)C)O[C@@H]2C1CC1,-1.7,-1.3,-1.3,.,-2.1
Cc1ccc(-n2c(Cc3cccs3)nnc2SCC(=O)Nc2ccccc2-c2ccccc2)cc1,-1.6,-0.4,-1.9,.,1.5
N#CCC(=O)N/N=C\c1ccccc1OC/C=C/c1ccccc1,1.4,4.3*,-0.5,2.2,7.8
Cc1ccc(C(=O)Cn2nnc3ccccc32)cc1,3.5,2.0,-0.3,0.4,11.3*
CC(=O)NCCC(=O)Nc1sc2c(c1-c1nc3ccccc3[nH]1)CCCC2,0.1,-0.8,-0.6,-0.4,0.6
CCOC(=O)CNc1ncnc2nc[nH]c12,-1.9,1.1,-1.2,0.7,0.8
SMILES,hcDAF-12 act,DAX1 inh-1,ssDAF12 agonist,DAX1 inh-2,hgDAF12 agonist
Cc1cccc(NC(=O)C2C3CCCCC32)c1 (centres undefined),-0.2,0.4,-0.8,5.5*,4.4
CCOC(=O)CSc1nc2ccc(N)cc2s1,0.6,-0.5,0.3,-1.0,-1.9
C=CCN1C(=O)[C@H](CC(=O)NCc2cccc3ccccc23)[C@@]2(C(=O)OCC)CCCC=C12,-0.8,-0.1,-1.2,.,-3.9
COC[C@@H]1CCCN1c1ccc2c(c1)O[C@H]1CCN(C1)S2(=O)=O,-0.4,-0.2,-1.4,.,-1.7
C#CCNC(=O)C1=C[C@@H](C2CCCCC2)[C@H](CCCO)[C@@H](OCC)O1,-1.6,-0.3,-1.4,5.3*,0.3
O=C1NCC(CN(c2ccccc2)c2ccccc2)O1 (centres undefined),-1.8,-0.8,-1.0,6.7*,-0.7
O=C1NC[C@H](CCCCN2C[C@H](Cc3ccccc3)N(Cc3ccccc3)C(=O)C2=O)N(CCc2ccccc2)C1=O,-1.0,3.8*,-1.5,.,-0.3
O=C(O)CSc1nnc(Cc2cccc3ccccc23)n1-c1cc(C(F)(F)F)cc(C(F)(F)F)c1,2.2,-0.1,-0.9,5.7*,-0.7
Cc1noc(C)c1-c1ccc(C(=O)NC2CCCCC2)c2occc12,-1.1,-0.1,1.7*,.,5.2
Fc1ccccc1CSc1nc2ccccc2[nH]1,5.0,3.2,0.5,0.3,11.5*
CCN(CC)S(=O)(=O)c1ccc(C)c(NC(=O)COC(=O)CN2C(=O)NC(C)(C)C2=O)c1,-0.2,-0.1,0.9*,0.8,-1.9
N#CCC(=O)N/N=C\c1ccc(OC/C=C/c2ccccc2)cc1,0.2,-0.9,-0.8,-0.1,7.5
COC(=O)[C@]12C[C@H](CC(=O)N3CCCC3)C(=O)N(Cc3ccccc3)C1=C[C@H](COCc1ccccc1)O[C@@H]2C,-2.4,-0.7,-0.9,.,-1.8
CCOC(=O)/C(C#N)=C/C=C1/C=CC=CN1C,-1.2,0.4,-1.4,5.7*,4.2
Nc1[nH]c(C(=O)c2ccccc2)c(-c2ccc(Cl)cc2Cl)c1C(=O)c1cccs1,-1.5,.,-1.1,.,-0.2
O=c1[nH]c(-c2ccccc2)cnc1-c1ccccc1,4.7,1.8,-0.4,.,11.3*
COC(=O)[C@]12C[C@H](CC(=O)NCc3cccs3)C(=O)N(Cc3cccc4ccccc34)C1=C[C@H](COCc1ccccc1)O[C@@H]2C,0.9,-1.0,-0.6,.,0.3
CCOc1ccccc1C=NN=Cc1ccccc1O,-0.2,0.3,1.1*,6.8*,-1.1
O=C(COC(=O)c1c(F)cccc1Cl)NC1CCCC1,0.8,0.7,0.1,1.2,6.8
C[C@H]1[C@@H](OC(=O)NCc2ccccc2)CC[C@@]23CCCN2C(=O)CCC[C@@H]13,-1.0,.,-0.5,.,-3.8
COC(=O)c1[nH]c2c(c1C)C(=O)CCC2,0.2,-0.3,0.1,-0.2,-0.3
Cn1c2ccc(F)cc2c2ncn(CCN3CCOCC3)c(=O)c21,2.8,0.1,-0.3,7.2*,2.5
COCCNC(=O)COC(=O)CSCc1nc2ccccc2s1,5.8*,0.5,0.1,-0.7,1.5
COc1ccc(NC(=O)CN(C)C(=O)Cc2ccc(S(=O)(=O)N3CCOCC3)s2)cc1,1.6,4.4*,-0.7,-0.2,-4.7
O=C(CSc1nc2ccccc2nc1N1CCOCC1)N1CCN(S(=O)(=O)c2cccc([N+](=O)[O-])c2)CC1,-0.4,0.2,-1.6,.,2.8
Cc1c(C(=O)Nc2nccs2)oc2c(Cl)cccc12,5.4,1.5,1.3*,2.0,6.6
S=C(Nc1ccccc1)Nc1cccc(Cl)c1Cl,2.1,-0.6,-0.8,6.1*,2.4
COc1ccc2c(c1OC)C(=O)OC2Nc1nc(-c2ccc([N+](=O)[O-])cc2)cs1 (centres undefined),3.4,-0.3,1.6*,1.5,4.7
CC(=O)Nc1ccc2nc(-c3ccc(Br)o3)[nH]c2c1,2.1,0.8,-0.5,-1.1,10.6*

# Screening results: PubChem, The Scripps Research Institute Molecular Screening Center
